# Measured values taken from the supplement of paper PMC11001985.
# Unmarked numbers belong to inactive results.
# Compound: C#CCNC(=O)CCSSCCC(=O)NCCc1ccc(C=O)c(C=O)c1
# Experiment: lysine labeling ratio R10:1 (500 µM / 50 µM probe), SILAC-ABPP in living cells; higher = lower intrinsic lysine reactivity toward the probe, active = 2 or less
# Details: HeLa; probe concentrations 500 vs 50 µM
# In short: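 For each lysine, R is the median over forward and reverse replicates of the filtered median MS1 peptide ratio of high probe to low probe. The probe, an alkyne-tagged, disulfide-linked lysine probe, was given at 500 µM or 50 µM to living SILAC light and heavy HeLa cells in PBS at room temperature, with label swaps. Values are capped at 20.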
# Chain of UniProt Q15149 (Q15149 whole entry): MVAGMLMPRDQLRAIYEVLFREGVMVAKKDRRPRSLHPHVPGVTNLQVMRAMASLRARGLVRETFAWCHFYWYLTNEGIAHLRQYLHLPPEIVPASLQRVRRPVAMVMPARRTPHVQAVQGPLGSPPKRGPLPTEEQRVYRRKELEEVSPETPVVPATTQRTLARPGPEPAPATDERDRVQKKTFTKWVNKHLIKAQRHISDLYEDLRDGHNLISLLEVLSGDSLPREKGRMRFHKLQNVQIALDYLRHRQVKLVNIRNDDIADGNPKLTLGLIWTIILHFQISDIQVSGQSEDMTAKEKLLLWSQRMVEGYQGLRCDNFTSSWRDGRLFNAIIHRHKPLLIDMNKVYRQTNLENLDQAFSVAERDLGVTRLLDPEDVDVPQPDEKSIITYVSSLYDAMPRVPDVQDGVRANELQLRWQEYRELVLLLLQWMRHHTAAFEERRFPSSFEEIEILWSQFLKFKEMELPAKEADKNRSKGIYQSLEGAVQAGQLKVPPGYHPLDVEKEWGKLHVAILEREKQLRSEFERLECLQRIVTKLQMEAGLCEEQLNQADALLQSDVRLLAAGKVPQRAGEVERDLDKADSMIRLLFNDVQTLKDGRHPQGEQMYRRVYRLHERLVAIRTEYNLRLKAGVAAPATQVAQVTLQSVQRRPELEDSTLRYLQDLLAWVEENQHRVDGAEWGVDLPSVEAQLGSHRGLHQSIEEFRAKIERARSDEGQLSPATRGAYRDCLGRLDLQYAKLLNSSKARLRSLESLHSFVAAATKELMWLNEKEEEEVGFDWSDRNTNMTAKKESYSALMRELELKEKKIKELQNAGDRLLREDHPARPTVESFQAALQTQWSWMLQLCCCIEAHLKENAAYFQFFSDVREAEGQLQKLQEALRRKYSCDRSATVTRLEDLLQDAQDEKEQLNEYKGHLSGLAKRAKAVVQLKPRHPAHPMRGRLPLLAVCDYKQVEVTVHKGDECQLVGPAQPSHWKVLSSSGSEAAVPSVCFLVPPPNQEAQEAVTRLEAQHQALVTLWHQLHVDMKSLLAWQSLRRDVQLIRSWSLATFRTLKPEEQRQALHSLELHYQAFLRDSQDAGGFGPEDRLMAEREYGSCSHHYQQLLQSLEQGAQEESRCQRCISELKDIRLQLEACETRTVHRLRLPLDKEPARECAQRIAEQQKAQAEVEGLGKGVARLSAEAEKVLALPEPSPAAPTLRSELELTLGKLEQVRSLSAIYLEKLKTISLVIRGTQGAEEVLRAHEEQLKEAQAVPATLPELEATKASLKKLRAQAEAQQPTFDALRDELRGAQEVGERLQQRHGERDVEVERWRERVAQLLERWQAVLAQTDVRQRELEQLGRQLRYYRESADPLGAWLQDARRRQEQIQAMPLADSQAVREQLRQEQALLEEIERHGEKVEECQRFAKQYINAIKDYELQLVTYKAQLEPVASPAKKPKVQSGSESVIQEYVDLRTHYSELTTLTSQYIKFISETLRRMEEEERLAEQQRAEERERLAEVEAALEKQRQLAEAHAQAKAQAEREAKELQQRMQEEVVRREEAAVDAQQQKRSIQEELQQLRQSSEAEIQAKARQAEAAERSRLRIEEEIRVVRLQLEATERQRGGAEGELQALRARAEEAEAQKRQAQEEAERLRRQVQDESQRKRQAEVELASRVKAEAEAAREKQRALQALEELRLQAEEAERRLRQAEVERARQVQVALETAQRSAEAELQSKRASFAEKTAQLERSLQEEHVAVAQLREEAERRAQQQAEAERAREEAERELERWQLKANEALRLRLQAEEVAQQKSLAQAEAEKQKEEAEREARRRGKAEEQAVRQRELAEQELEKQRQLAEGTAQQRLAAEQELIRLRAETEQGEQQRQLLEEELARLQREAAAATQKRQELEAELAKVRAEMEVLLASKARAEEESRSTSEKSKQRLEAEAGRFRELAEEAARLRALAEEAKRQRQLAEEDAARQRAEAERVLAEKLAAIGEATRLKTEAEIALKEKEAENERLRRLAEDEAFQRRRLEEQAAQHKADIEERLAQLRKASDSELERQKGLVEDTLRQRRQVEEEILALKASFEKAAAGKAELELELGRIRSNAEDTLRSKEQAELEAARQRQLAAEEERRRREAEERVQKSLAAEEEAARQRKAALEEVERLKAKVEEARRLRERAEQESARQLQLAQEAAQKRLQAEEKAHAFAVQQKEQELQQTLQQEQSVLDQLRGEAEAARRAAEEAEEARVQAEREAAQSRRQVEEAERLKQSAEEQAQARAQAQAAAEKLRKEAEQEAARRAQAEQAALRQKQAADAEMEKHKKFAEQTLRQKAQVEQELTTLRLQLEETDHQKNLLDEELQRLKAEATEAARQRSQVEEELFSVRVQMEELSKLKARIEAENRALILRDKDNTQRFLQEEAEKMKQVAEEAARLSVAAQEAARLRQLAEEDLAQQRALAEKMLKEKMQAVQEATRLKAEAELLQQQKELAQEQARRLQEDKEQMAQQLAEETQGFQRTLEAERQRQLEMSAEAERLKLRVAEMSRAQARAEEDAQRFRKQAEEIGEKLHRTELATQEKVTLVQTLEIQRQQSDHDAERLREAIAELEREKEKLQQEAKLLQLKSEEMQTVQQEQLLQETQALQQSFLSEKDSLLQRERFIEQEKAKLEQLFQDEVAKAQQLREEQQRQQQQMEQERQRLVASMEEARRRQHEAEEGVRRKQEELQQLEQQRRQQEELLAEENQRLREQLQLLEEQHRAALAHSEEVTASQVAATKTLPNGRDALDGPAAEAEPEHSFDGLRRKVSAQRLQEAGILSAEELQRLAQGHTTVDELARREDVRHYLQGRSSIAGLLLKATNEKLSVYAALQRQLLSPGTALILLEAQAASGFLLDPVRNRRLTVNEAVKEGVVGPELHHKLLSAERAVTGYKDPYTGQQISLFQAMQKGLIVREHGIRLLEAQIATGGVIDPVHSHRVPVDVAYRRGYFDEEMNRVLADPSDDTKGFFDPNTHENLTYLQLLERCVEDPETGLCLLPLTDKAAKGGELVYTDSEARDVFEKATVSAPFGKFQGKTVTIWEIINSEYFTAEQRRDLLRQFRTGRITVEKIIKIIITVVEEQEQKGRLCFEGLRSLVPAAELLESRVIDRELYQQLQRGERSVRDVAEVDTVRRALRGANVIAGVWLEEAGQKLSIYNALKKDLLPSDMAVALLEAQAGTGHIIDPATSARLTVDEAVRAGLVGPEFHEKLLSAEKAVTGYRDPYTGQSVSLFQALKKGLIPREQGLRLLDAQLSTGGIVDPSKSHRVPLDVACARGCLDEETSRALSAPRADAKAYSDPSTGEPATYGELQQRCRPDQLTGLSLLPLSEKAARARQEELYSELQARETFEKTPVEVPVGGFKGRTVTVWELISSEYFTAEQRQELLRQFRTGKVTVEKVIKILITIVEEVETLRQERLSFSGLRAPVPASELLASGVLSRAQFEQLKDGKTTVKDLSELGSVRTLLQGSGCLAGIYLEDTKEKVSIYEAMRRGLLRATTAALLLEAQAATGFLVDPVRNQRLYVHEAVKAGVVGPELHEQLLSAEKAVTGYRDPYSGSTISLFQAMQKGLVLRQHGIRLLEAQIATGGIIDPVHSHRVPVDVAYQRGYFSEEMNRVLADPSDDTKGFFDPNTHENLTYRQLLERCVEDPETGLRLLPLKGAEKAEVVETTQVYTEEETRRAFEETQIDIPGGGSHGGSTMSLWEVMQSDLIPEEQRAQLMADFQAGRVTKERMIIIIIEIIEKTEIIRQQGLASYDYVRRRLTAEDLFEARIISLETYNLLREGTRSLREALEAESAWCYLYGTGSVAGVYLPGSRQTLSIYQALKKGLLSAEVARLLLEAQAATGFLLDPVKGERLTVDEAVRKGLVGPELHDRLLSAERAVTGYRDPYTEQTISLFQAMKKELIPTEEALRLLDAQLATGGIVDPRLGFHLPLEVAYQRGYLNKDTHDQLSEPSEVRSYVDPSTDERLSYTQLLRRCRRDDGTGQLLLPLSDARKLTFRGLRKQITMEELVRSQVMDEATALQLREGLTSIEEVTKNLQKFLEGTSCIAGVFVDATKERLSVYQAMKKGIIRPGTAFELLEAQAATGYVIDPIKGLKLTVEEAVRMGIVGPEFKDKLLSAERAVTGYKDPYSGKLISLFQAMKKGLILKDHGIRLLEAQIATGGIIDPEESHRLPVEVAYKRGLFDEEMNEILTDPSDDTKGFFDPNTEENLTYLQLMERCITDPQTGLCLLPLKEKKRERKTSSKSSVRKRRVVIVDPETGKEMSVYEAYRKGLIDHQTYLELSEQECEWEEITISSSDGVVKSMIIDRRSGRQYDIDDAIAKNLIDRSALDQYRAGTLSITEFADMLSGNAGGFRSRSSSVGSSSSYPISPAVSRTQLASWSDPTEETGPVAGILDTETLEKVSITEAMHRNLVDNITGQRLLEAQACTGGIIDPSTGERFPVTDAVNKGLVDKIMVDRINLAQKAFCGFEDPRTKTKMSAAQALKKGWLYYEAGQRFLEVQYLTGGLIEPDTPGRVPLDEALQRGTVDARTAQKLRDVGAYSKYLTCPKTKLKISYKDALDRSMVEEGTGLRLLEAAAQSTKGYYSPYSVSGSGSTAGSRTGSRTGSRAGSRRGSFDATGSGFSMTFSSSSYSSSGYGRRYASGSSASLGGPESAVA
# Chain of UniProt P15529 (P15529 whole entry): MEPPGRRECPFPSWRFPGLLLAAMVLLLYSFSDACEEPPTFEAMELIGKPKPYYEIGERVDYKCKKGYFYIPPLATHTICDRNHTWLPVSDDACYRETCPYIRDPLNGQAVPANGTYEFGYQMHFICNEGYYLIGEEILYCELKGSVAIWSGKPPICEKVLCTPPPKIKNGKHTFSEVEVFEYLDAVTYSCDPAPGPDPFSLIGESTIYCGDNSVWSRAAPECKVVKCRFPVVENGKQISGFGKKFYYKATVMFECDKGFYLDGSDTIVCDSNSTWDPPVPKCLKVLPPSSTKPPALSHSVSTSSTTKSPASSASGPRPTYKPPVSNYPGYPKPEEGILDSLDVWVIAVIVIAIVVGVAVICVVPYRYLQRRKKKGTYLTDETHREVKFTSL
row,Target,lysine labeling ratio R10:1
1,G6PD (lysine site: K171) (UniProt P11413),6.51
2,FKBP4 (lysine site: K181) (UniProt Q02790),1.43 (active)
3,ACTN4 (lysine site: K66) (UniProt O43707),4.43
4,FSCN1 (lysine site: K43) (UniProt Q16658),1.7 (active)
5,CACNA2D1 (lysine site: K232) (UniProt P54289),3.57
6,UniProt P21589 (lysine site: K478),1.17 (active)
7,UniProt O60245 (lysine site: K875),1.6 (active)
8,RPL35A (lysine site: K45) (UniProt P18077),1.38 (active)
9,NOTCH2 (lysine site: K1350) (UniProt Q04721),2.12
10,CSPG4 (lysine site: K1711) (UniProt Q6UVK1),0.655 (active)
11,LAMB1 (lysine site: K1746) (UniProt P07942),3.26
12,TCP1 (lysine site: K126) (UniProt P17987),2.14
13,UniProt Q15149 (lysine site: K1896),5.17
14,TFPI (lysine site: K102) (UniProt P10646),7.9
15,EFNB2 (lysine site: K83) (UniProt P52799),2.34
16,MLEC (lysine site: K85) (UniProt Q14165),2.36
17,CD46 (lysine site: K227) (UniProt P15529),6.48
18,ADAM15 (lysine site: K660) (UniProt Q13444),4.34
19,KRT18 (lysine site: K372) (UniProt P05783),2.29
20,UniProt Q15149 (lysine site: K1150),3.29
21,CLU (lysine site: K62) (UniProt P10909),1.13 (active)
22,CTTN (lysine site: K184) (UniProt Q14247),1.5 (active)
23,MYH9 (lysine site: K1638) (UniProt P35579),3.09
